MITF act: increases MITF-driven TRPM1 promoter luciferase signal. activation, % at 12.5 µM. SK-MEL-5 TRPM1-promoter luciferase, 24 h; % of positive control, neutral wells = 0. hit rate 0.75% among 300,000;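 active means mean activation of at least 80% with every replicate also reaching 80%; inconclusive means mean reaches 80% but some replicate falls short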;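 further: 0% = neutral control wells and 100% = parthenolide positive control wells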
Wnt act: activates Wnt/beta-catenin signaling in a reporter cell assay; activation, % at 9.35 µM; activator, plate reader; hit rate 1.2% among 300,000; in the data active means activation above about 30%, passing the limit was not always enough; inconclusive means no clear call, values can overlap the other calls;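 further: 0% = neutral control wells and 100% = positive control wells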
Rtt109 HAT inh: inhibitors of Candida albicans Rtt109/Vps75 histone acetyltransferase | Q5AAJ8 | purified Rtt109/Vps75, ThioGlo CoA-SH fluorescence, 4 h | inhibition, % at 34.9 µM | hit rate 0.16% among 330,000 | AID 540336;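 active means inhibition of at least 50% in every replicate; inconclusive means best replicate reaches 50% inhibition but some replicates fall short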
Target sequence (Q5AAJ8 whole entry, looked up): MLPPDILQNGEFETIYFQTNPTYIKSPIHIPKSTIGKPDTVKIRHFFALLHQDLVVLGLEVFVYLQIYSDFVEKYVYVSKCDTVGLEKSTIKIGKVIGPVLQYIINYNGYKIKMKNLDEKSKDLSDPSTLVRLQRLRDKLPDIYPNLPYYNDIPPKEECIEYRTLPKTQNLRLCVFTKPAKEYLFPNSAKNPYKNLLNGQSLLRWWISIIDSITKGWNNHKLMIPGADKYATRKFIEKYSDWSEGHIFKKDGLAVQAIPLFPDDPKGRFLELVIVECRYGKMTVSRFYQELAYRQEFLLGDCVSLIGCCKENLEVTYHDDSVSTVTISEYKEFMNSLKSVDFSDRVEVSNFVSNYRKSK
C2C12 statin: suppressors of simvastatin-induced myotoxicity in C2C12 myotubes; rescue of ATP level, % at 7.49 µM; ATP luminescence, 48 h; scaled: DMSO 0, geranylgeraniol control 100; AID 602340; hit rate 0.78% among 330,000;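 active means mean ATP rescue above about 67%, or every replicate alone reaching that limit, limit read from the data, passing the limit was not always enough; inconclusive means no clear call, values can overlap the other calls; inactive means mean under the limit and some replicate under it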;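 further: myotubes were challenged with 10 µM simvastatin during compound exposure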
esBAF inh: SWI/SNF esBAF complex inhibition. mouse ES cells, Bmi1-luciferase knock-in reporter, 24 h; 100% = twice the neutral-well signal. reporter increase, % at 12.5 µM. hit rate 2% among 350,000; in the data active means activation above about 40%; inconclusive means no clear call, values can overlap the other calls;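 further: 0% = median of the plate's neutral control wells and 100% = double that signal; a rise in the Bmi1 reporter signal indicates esBAF inhibition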
esBAF Ring1 qPCR: esBAF inhibition confirmed by Ring1 de-repression; mouse ESC E14, Ring1 mRNA RT-qPCR fold change; shares compounds with esBAF inh; 550 tested, under 10 active; AID 743176; fold change at 33 µM;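 active means Ring1 gene expression raised more than 2-fold over untreated cells in both replicates at either tested dose; inconclusive means only one replicate above 2-fold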;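 further: Ring1 transcript normalised to actin housekeeping signal by TaqMan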
Fgf4 repress: represses Fgf4 in mouse ESCs, confirming esBAF inhibition; hit rate 4% among 550; AID 743177; mouse ESC E14, Fgf4 mRNA qPCR fold change; hits give low values; Fgf4 expression fold change at 33 µM; shares compounds with esBAF inh;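 active means Fgf4 expression under 0.8 fold of control in both repeat measurements at one or both tested doses; inconclusive means under 0.8 fold in just a single repeat measurement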;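 further: Fgf4 transcript normalised to actin in duplex TaqMan qPCR; cells exposed to compound for 24 h before lysis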
Bmi1 derepress: confirmation of esBAF inhibitors: Bmi1 de-repression in mouse ESCs | 550 tested, under 10 active | mouse ESE14 ES cells, Bmi1 mRNA qPCR fold; hits give high values | AID 743180 | shares compounds with esBAF inh | fold change at 33 µM;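 active means Bmi1 expression fold change above 6 at either tested concentration, seen in replicate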;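 further: higher fold means more Bmi1 de-repression and stronger esBAF inhibition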
A549 tox SP: kills or reduces viability of A549 cells | shares compounds with esBAF inh | A549 cytotoxicity, plate reader | cell viability change % (negative = cytotoxic), % at 25 µM, hits read low | 550 tested, under 10 active; call rule not given here
HepG2 cytotox SP: cytotoxicity in HepG2 cells | shares compounds with esBAF inh | plate reader; hits give low values | AID 743189 | hit rate 4% among 550 | activity change, negative = inhibition, % at 25 µM; in the data active means activity change below about -50%
HEK293 tox SP: cytotoxicity in HEK293 cells; plate reader; shares compounds with esBAF inh; activity change, negative = inhibition, % at 25 µM, hits read low; hit rate 3% among 550; AID 743190; in the data active means activity change below about -38%, passing the limit was not always enough
Numbers without * were called inactive; ? = inconclusive; · = not tested or not shown. Sampled rows, rich in hits. Any-hit rate of the full collection: about 3.1%.

SMILES	MITF act	Wnt act	Rtt109 HAT inh	C2C12 statin	esBAF inh	esBAF Ring1 qPCR	Fgf4 repress	Bmi1 derepress	A549 tox SP	HepG2 cytotox SP	HEK293 tox SP
COCC(=O)Nc1ccc2c(c1)C(=O)N(C)C[C@H](OC)[C@H](C)CN[C@@H](C)CO2	·	·	·	11.1	0.8	·	·	·	·	·	·
COc1ccc(S(=O)(=O)Nc2ccc3c(c2)C(=O)N([C@@H](C)CO)C[C@H](C)[C@@H](CN(C)C(=O)C2CCCCC2)OCCCC[C@H](C)O3)cc1	·	·	·	·	-5.9	·	·	·	·	·	·
O=C(C[C@@H]1CC[C@H]2[C@@H](COC[C@H](O)CN2Cc2cccc(Cl)c2)O1)NCC1CCCCC1	·	·	·	36.0	5.6	·	·	·	·	·	·
CCc1ccc2cc3c(cc2n1)C(=O)c1ccccc1-3	·	?	·	-14.0	61.3*	1.28	?	3.82	8.6	-10.9	6.3
O=C(Nc1ccc2c(c1)C(=O)c1ccccc1-2)c1ccccc1	39.1	-2.3	-16.1	3.4	94.5*	1.1	0.842	1.44	-5.3	-23.2	-10.6
CCOC(=O)c1c(C)c(C(=O)NCCOC)c(C)n1CC	1.8	-0.7	2.4	1.1	0.8	·	·	·	·	·	·
CS(=O)(=O)Nc1nc2n(n1)C(c1ccc(F)cc1)CC(c1ccccc1)N2 (stereo not given)	-0.3	-1.5	-2.6	-3.2	-5.3	·	·	·	·	·	·
COc1ccc(NC(=O)N(C)C[C@H]2Oc3ccc(NC(=O)C4CC4)cc3CC(=O)N([C@H](C)CO)C[C@@H]2C)cc1	·	·	·	-0.6	-0.9	·	·	·	·	·	·
CN(C)c1ccc(/C=C/c2ccc3ccccc3[n+]2C)cc1	-87.1	-16.5	28.6	-70.3	-64.9	·	·	·	·	·	·
O=C(NCC[C@@H]1CC[C@H](NS(=O)(=O)Cc2ccccc2)[C@@H](CO)O1)C1CCCC1	·	·	·	6.8	4.2	·	·	·	·	·	·
CNC[C@@H]1Oc2c(cccc2N(C)C)C(=O)N([C@H](C)CO)C[C@H]1C	·	·	·	46.5	-2.0	·	·	·	·	·	·
COc1ccc(OCc2cc(C(=O)NC(C)c3csc(C)n3)no2)c(Cl)c1 (stereo not given)	64.1	29.0	7.1	-2.8	66.2*	1.18	0.832	1.22	-3.8	-28.7	-11.9
C(=N\Nc1ccccn1)/c1c[nH]c2ccccc12	·	-2.3	-1.0	·	·	·	·	·	·	·	·
Cc1ccc(NC(=O)c2sc(N)nc2-c2ccc([N+](=O)[O-])cc2)cc1C	14.0	0.0	-10.8	-10.5	-0.6	·	·	·	·	·	·
COc1ccc(F)cc1-c1cc(C(=O)Nc2cccnc2)[nH]n1	·	-0.2	·	-20.0	56.6*	1.15	1.01	1.83	-8.8	-0.7	-12.9
Cc1ccc(CN2CC(C(=O)Nc3cc(C)ccn3)CC2=O)cc1 (stereo not given)	22.1	?	-5.6	-7.5	71.8*	0.576	0.439*	3.47	2.6	-21.4	-8.6
O=C(Nc1ccc2c(c1)OCO2)N[C@H]1CC[C@H](CCNC(=O)C2CCCC2)O[C@@H]1CO	·	·	·	-0.4	-2.2	·	·	·	·	·	·
COc1ccc2c(=O)c(-c3ccc(OC)c(OC)c3)coc2c1	95.0*	1.4	0.9	2.7	57.9*	1.02	0.888	1.46	-3.5	-59.9*	-13.9
O=C1CCCc2c1sc1nc3n(c(=O)c21)CCCCC3	33.2	16.9	6.0	8.8	67.6*	0.978	0.91	1.27	-7.4	-61.7*	-13.9
Cc1cccc(C(=O)N=c2sccn2C)c1[N+](=O)[O-]	100.4*	6.3	-16.3	3.8	56.5*	·	·	·	·	·	·
Cc1ccc(Nc2nc(-c3cccnc3)cs2)cc1Cl	·	-0.7	1.7	-4.7	62.7*	1.05	0.74*	1.69	-6.8	-2.1	-4.6
OC(c1ccccc1)c1nc(-c2ccc3c(c2)OCO3)cs1 (stereo not given)	·	-3.1	·	56.6	61.0*	0.988	0.836	1.31	-7.9	-7.9	-6.6
Cc1noc(C)c1S(=O)(=O)Nc1ccc2c(c1)CC(=O)N([C@@H](C)CO)C[C@@H](C)[C@H](CN(C)Cc1ccc(Cl)c(Cl)c1)O2	·	·	·	19.0	-3.7	·	·	·	·	·	·
C[C@@H]1CCCCO[C@@H](CN(C)C(=O)NC2CCCCC2)[C@@H](C)CN([C@H](C)CO)C(=O)c2cc(NC(=O)Nc3ccc4c(c3)OCO4)ccc2O1	·	·	·	·	-4.2	·	·	·	·	·	·
O=C(COC(=O)Cn1cnc2ccccc21)Nc1cc(S(=O)(=O)N2CCOCC2)ccc1Cl	-5.3	-1.2	-2.9	5.9	-4.5	·	·	·	·	·	·
SMILES	MITF act	Wnt act	Rtt109 HAT inh	C2C12 statin	esBAF inh	esBAF Ring1 qPCR	Fgf4 repress	Bmi1 derepress	A549 tox SP	HepG2 cytotox SP	HEK293 tox SP
CC(C)CN=c1cc(-c2ccccc2)oc2ccc(Cl)cc12	53.3	·	-1.9	3.2	53.6*	0.623	?	6.87*	-6.8	-14.2	5.0
CSc1ncccc1C(=O)Nc1nc2ccc(Oc3ccccc3)cc2s1	61.7	24.0	-4.8	-16.7	45.1*	·	·	·	·	·	·
C[C@@H]1CCCCO[C@H](CN(C)C(=O)Nc2ccc(F)cc2)[C@H](C)CN([C@H](C)CO)C(=O)c2cc(NS(=O)(=O)c3ccccc3)ccc2O1	·	·	·	·	3.6	·	·	·	·	·	·
C[C@H](CO)N1C[C@H](C)[C@@H](CN(C)C(=O)C2CCC2)Oc2cc(-c3ccc(F)cc3)ccc2S1(=O)=O	·	·	·	-77.0	·	·	·	·	·	·	·
C=CCn1c(O)c(C=Nc2ccccc2)sc1=S	45.1	6.5	-3.4	2.1	67.8*	1.03	0.837	1.44	-5.5	-20.6	-10.9
Cc1cc(C(N)=O)c2ccccc2n1	1.1	·	·	12.8	-1.0	·	·	·	·	·	·
ON=C(CCc1ccccc1)c1ccccc1	·	1.4	·	-18.0	74.0*	1.15	1.12	1.89	3.4	-20.7	-2.1
O=C(Nc1ccc2c(c1)[C@@H]1C[C@H](CC(=O)N3CCc4ccccc4C3)O[C@H](CO)[C@@H]1O2)C1CCC1	·	·	·	-3.4	1.8	·	·	·	·	·	·
Cc1nonc1CN(C)C(=O)c1cc(COc2ccc(F)cc2Cl)on1	34.0	11.5	19.3	1.7	6.7	·	·	·	·	·	·
CNC[C@H]1Oc2ccc(N(C)C)cc2CC(=O)N([C@@H](C)CO)C[C@H]1C	·	·	·	-41.6	-7.0	·	·	·	·	·	·
Cc1nc2c(sc3nc4c(cc32)COC(C)(C)C4)c(=O)n1Cc1ccccc1	60.3	·	-0.5	22.7	63.9*	1.21	0.812	1.08	2.0	-28.6	-15.8
COc1cccc(C(=O)Nc2ccc(Cl)c(C(F)(F)F)c2)c1	?	26.6	4.6	-5.7	68.2*	0.971	0.977	1.91	-1.6	-39.5	-6.1
COc1ccc2c(=O)c3ccccc3oc2c1	104.3*	2.1	1.1	8.2	58.0*	1.41	1.02	1.69	-10.7	-3.6	-15.5

Screens deposited in PubChem BioAssay by Broad Institute.
